# The list is not random: actives were taken first. Their share in the collection is about 5.6%.
# PfM18AAP inh: PfM18AAP enzyme inhibition | hit rate 1.2% among 290,000 | AID 1822 | inhibition, % at 7.35 µM | recombinant PfM18AAP, H-Glu-NHMec fluorogenic cleavage;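 active = inhibition above the campaign mean inhibition over all tested compounds plus 3 SD, cut at about 28% in these data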;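 note: 0% = plate median of test compound wells and 100% = 2 mM ZnCl2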
# PfG6PD inh: PfG6PD (Plasmodium falciparum) enzyme inhibition; PfGluPho enzyme, NADPH resazurin-diaphorase fluorescence; inhibition, % at 20 µM; hit rate 0.78% among 350,000;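 active = inhibition reaching at least a set limit at 20 µM in the primary screen, cut at about 59% in these data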;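 note: 0% = DMSO wells with substrate and 100% = DMSO wells lacking glucose-6-phosphate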
# ALR inh: human ALR oxidase inhibition via reduced H2O2. P55789. purified ALR, DTT oxidation, H2O2 HRP-luminol luminescence. inhibition, % (no concentration beside the values). hit rate 3.8% among 290,000. AID 485317;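 active = mean replicate inhibition above about 79%, with every replicate also reaching it, limit read from the data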
# Target sequence (P55789 whole entry, looked up): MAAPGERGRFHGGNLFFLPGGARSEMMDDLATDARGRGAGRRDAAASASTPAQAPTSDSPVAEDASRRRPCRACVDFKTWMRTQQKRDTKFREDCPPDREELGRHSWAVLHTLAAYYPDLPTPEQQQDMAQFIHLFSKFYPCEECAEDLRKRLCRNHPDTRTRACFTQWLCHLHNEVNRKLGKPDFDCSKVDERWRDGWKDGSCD
# H9c2 protect: modulators protecting cardiomyocytes from myocardial damage | hit rate 0.63% among 360,000 | AID 588492 | protection from H2O2 cell death, % at 20 µM | H9c2 cardiomyocytes, H2O2 injury protection, ATPLite, 2 h;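 active = compounds giving at least 50% protection of heart cells from peroxide-induced death in the single-dose screen, raw or plate-pattern-corrected value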;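 note: 0% = DMSO wells with peroxide and 100% = DMSO wells without peroxide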
# PHOSPHO1 block: blocks human PHOSPHO1 phosphatase activity; inhibition, % at 13.3 µM; AID 1565; recombinant PHOSPHO1, absorbance phosphatase assay; hit rate 1.1% among 290,000; Q8TCT1; in the data active = inhibition above about 60%
# Active calls of the source: *; . = no result shown.
SMILES,PfM18AAP inh,PfG6PD inh,ALR inh,H9c2 protect,PHOSPHO1 block
COc1ccc(-c2cc(C(=O)N3CCN(c4ncccn4)CC3)c3ccccc3n2)cc1OC,.,2.4,-9.0,28.5,.
CCOC1=C2[C@@H](CN(S(=O)(=O)c3ccc(C)cc3)[C@H]2c2ccccc2F)[C@H]2C(=O)NC(=O)[C@H]2C1,.,.,.,2.0,.
COc1ccc(-n2c(SCC(=O)Nc3ccc4c(c3)OCO4)nc3c(c2=O)SCC3)cc1,-1.2,12.3,2.7,8.9,61.0*
COc1ccccc1C(=O)Nc1ccnn1C1CCN(Cc2ncc[nH]2)CC1,-0.4,-8.1,-3.3,5.4,22.2
Cc1nnc(SCC(=O)Nc2ccc(C(N)=O)cc2)n1-c1ccccc1,5.4,1.3,-10.7,-0.8,41.6
COc1ccc(C)cc1NC(=O)CCc1ccc(S(=O)(=O)N2CCOCC2)cc1,.,5.6,-5.0,5.3,.
CC(=O)Nc1ccc(N2CCCCC2)c(C(=O)Nc2cccc(C)c2)c1,13.4,9.2,97.4*,-3.6,-0.6
O=C(/C=C\c1ccccc1)NCC(=O)N/N=C/c1ccc(O)cc1O,14.5,-25.5,-2.3,65.6*,-4.5
Cc1ccc(NC(=O)c2cc(NC(=O)c3ccccc3C(=O)O)ccc2N2CCCCC2)cc1,0.2,44.5,98.6*,3.9,45.4
O=C1C2C3C=CC(CC3)C2C(=O)N1/N=C/c1ccc(O)cc1 (configuration not stated),-1.9,-20.9,5.6,-8.5,35.4
COc1ccc([C@H]2C(C(=O)O)=C[C@@H](C(C)(C)C)N2S(=O)(=O)c2ccc(C)cc2)cc1OC,.,-19.3,.,18.0,.
C=CCOc1ccc(/C=N/Nc2ccccn2)cc1OC,-2.4,5.3,15.2,-2.5,30.3
CCCCn1c(N)c(N(Cc2ccccc2OC)C(=O)C(C)Oc2ccc(Cl)cc2)c(=O)[nH]c1=O (configuration not stated),4.1,-4.8,-0.1,-0.1,62.6*
N#C/C(=C\c1c[nH]c2ccccc12)C(=O)NC1CCCC1,13.0,17.5,96.3*,-3.6,34.0
Cc1noc(C)c1CSCC(=O)N(C)CC(=O)Nc1ccccc1Cl,-0.9,1.3,-2.0,-0.8,31.3
O=C(N/N=C/c1cccc2nccnc12)c1ccncc1,4.5,-27.4,0.3,65.3*,20.3
COc1ccc(S(=O)(=O)Nc2ccc3cn[nH]c3c2)cc1C,-7.4,4.2,-54.3,-12.3,16.5
Cn1c(-c2cc3c(C(F)(F)F)nn(C)c3s2)n[nH]c1=S,6.7,22.1,13.4,6.3,-5.3
COc1ccccc1N=C1NC(=O)/C(=C/c2ccc(N(C)C)cc2)S1,5.8,1.3,4.9,-17.0,34.8
O=C(CCN1CCN(c2ccccc2)CC1)NNC(=O)c1cccc2ccccc12,-6.0,16.8,99.0*,6.7,7.2
O=C(CNC(=O)C1COc2ccccc2O1)N/N=C/c1ccc(O)cc1O (configuration not stated),5.9,-22.2,67.2,62.9*,-3.9
Cc1ccc(-c2nc(CSCC(=O)Nc3cc(C)on3)c(C)o2)cc1,0.1,8.8,.,-5.2,17.3
O=S(=O)(Nc1cccc2c1CCCC2)c1ccc(Cl)cc1,0.2,41.2,84.2*,-10.8,-13.2
Cc1ccc(-c2nnc(-c3cc(C)on3)o2)cc1,1.8,5.8,.,-12.3,61.1*
O=C(NC1CCCC1)c1ccc(CSc2nc3ccncc3n2Cc2ccc(F)cc2)cc1,-11.2,-0.8,98.9*,-4.6,-11.1
SMILES,PfM18AAP inh,PfG6PD inh,ALR inh,H9c2 protect,PHOSPHO1 block
CN1CCN(c2ccc(NC(=O)CSc3nnnn3-c3ccccc3Cl)cc2)CC1,7.3,-16.5,2.6,3.2,18.4
NC(=O)C12C(=O)NC(=O)C1(C(=O)O)C21CCCC1 (configuration not stated),.,-4.5,.,13.2,.
COc1cc(-c2cc(=O)c3c(O)cc(O)cc3o2)cc(OC)c1OC,.,.,.,5.2,.
CCCCn1c(N)c(N(CCOC)C(=O)c2nn(CC)c(=O)c3ccccc23)c(=O)[nH]c1=O,.,-9.4,-39.4,2.5,.
C=CCn1cnc2c(nnn2Cc2ccc(F)cc2)c1=O,5.2,-18.7,-2.4,7.9,7.5
CCOC(=O)/C(C#N)=C/c1cc2ccc(C)cc2nc1Cl,-4.0,-2.0,96.2*,5.6,5.9
CCc1ccc(OC)c(-c2csc(N)n2)c1,6.1,-1.9,98.2*,2.9,28.1
O=C(CSc1nnnn1C1CC1)N1CCN(c2ccc(O)cc2)CC1,.,54.1,99.0*,6.8,.
Brc1ccc(C=Nc2ccc3c(c2)OCCOCCOCCO3)s1,10.6,10.8,89.1*,-1.9,-1.8
COc1cc(/C=C2/NC(=O)N(Cc3ccccc3F)C2=O)cc(OC)c1O,19.1,32.7,98.9*,19.5,2.4
Cc1noc(C)c1COc1ccccc1C(=O)N1CCN(S(=O)(=O)c2ccccc2F)CC1,.,-12.9,1.6,9.3,.

# Source: PubChem BioAssay
